# In PubChem BioAssay (Tox21):
# Unmarked numbers belong to inactive results. Records with an inconclusive call do not appear. Entries that show only a call come without a potency. The source made the active and inactive calls. Unless noted, calls come from the whole dose curve; as a rule, active = well fitted curve in the direction sought with a large enough effect in the repeat runs; inconclusive = weak or mixed curves; inactive = no such curve, though single readings can be large; an effect the other way counts as inactive or inconclusive.
# How the values were obtained:
# [1] = qHTS assay to identify small molecule agonists of H2AX - cell viability counter screen (AID 1224847; calls by dose curve; note: nearly all actives have a fitted effect of over 30% in size; note: potency is the fitted concentration of half-maximal effect;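 for activity change, negative = cytotoxicity: wild-type CHO-K1 cells; top concentration of the series differs between compounds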)
# How it was run: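 CHO-K1 cells plated overnight at 37C, then exposed 3 h at 37C to compounds at 15 concentrations (0.76% DMSO final). Viability by CellTiter-Glo luminescence after 30 min at room temperature.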
# [2] = qHTS RealTime-Glo MT Cell Viability Assay in HepG2 cells - 24 hour (AID 1224867); note: nearly all actives have a fitted effect of over 50% in size; note: potency is the fitted concentration of half-maximal effect
# How it was run: (§1)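 Viability was tracked continuously by NanoLuc luminescence from prosubstrate reduced by living HepG2 cells, at successive time points over 40 h of compound exposure. Cells with reagent were preincubated 5 h at 37 °C before compound addition.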
# [3] = A CellTox Green Cytotoxicity Assay to monitor cytotoxicity in HEK293 cells - 0 hour (AID 1224869); note: nearly all actives have a fitted effect of over 50% in size
# How it was run: (§2)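 HEK293 cells premixed with CellTox Green dye were seeded at 600 cells/well and left 5 h at 37 C/5% CO2 before pin transfer of 23 nL compound in DMSO. Fluorescence from dye bound to dead-cell DNA was read during 40 h treatment.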
# [4] = qHTS RealTime-Glo MT Cell Viability Assay in HepG2 cells - 40 hour (AID 1224870); note: nearly all actives have a fitted effect of over 50% in size; note: potency is the fitted concentration of half-maximal effect
# How it was run: (§3)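 HepG2 cells (600/well) mixed with RealTime-Glo MT reagent, settled 5 h at 37 C/5% CO2 before compound addition. Nonlytic NanoLuc luminescence from viable-cell prosubstrate reduction read repeatedly during 40 h treatment at 37 C.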
# [5] = A CellTox Green Cytotoxicity Assay to monitor cytotoxicity in HEK293 cells - 40 hour (AID 1224871); note: nearly all actives have a fitted effect of over 45% in size; note: potency is the fitted concentration of half-maximal effect
# How it was run: as §2
# [6] = qHTS RealTime-Glo MT Cell Viability Assay in HEK293 cells - 16 hour (AID 1224872); note: nearly all actives have a fitted effect of over 50% in size; note: potency is the fitted concentration of half-maximal effect; for activity change, negative = cytotoxicity: top concentration of the series differs between compounds
# How it was run: (§4)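 Viability tracked continuously by luminescence as live cells reduce a prosubstrate for NanoLuc; HEK293 cells preincubated 5 h, compound-treated at 37 C, and read at 0, 8, 16, 24, 32 and 40 h.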
# [7] = qHTS RealTime-Glo MT Cell Viability Assay in HEK293 cells - 40 hour (AID 1224874); settings: RealTime-Glo luminescence; max response: hits give low values; note: nearly all actives have a fitted effect of over 50% in size; note: potency is the fitted concentration of half-maximal effect
# How it was run: (§5)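 HEK293 cells mixed with RealTime-Glo reagents (NanoLuc plus cell-permeant prosubstrate) at 600 cells/well, preincubated 5 h at 37 C/5% CO2, then given 23 nL compound in DMSO. Nonlytic luminescence from viable cells was read at 0, 8, 16, 24, 32 and 40 h.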
# [8] = A CellTox Green Cytotoxicity Assay to monitor cytotoxicity in HEK293 cells - 24 hour (AID 1224875); note: nearly all actives have a fitted effect of over 45% in size; note: potency is the fitted concentration of half-maximal effect
# How it was run: as §2
# [9] = A CellTox Green Cytotoxicity Assay to monitor cytotoxicity in HepG2 cells - 16 hour (AID 1224876); note: nearly all actives have a fitted effect of over 45% in size; note: potency is the fitted concentration of half-maximal effect
# How it was run: (§6)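 HepG2 cells were seeded together with the CellTox Green dye at 600 cells/well, left 5 h at 37 C/5% CO2, then given compounds in DMSO. Fluorescence from dye bound to dead-cell DNA was read repeatedly over 40 h of treatment at 37 C.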
# [10] = qHTS RealTime-Glo MT Cell Viability Assay in HepG2 cells - 32 hour (AID 1224877); note: nearly all actives have a fitted effect of over 55% in size; note: potency is the fitted concentration of half-maximal effect
# How it was run: as §1
# [11] = A CellTox Green Cytotoxicity Assay to monitor cytotoxicity in HepG2 cells - 24 hour (AID 1224878); note: nearly all actives have a fitted effect of over 45% in size; note: potency is the fitted concentration of half-maximal effect
# How it was run: as §6
# [12] = A CellTox Green Cytotoxicity Assay to monitor cytotoxicity in HepG2 cells - 40 hour (AID 1224879); note: nearly all actives have a fitted effect of over 40% in size; note: potency is the fitted concentration of half-maximal effect
# How it was run: as §6
# [13] = qHTS RealTime-Glo MT Cell Viability Assay in HEK293 cells - 0 hour (AID 1224880); note: nearly all actives have a fitted effect of over 45% in size; note: potency is the fitted concentration of half-maximal effect; for activity change, negative = cytotoxicity: top concentration of the series differs between compounds
# How it was run: as §5
# [14] = A CellTox Green Cytotoxicity Assay to monitor cytotoxicity in HEK293 cells - 32 hour (AID 1224881); note: nearly all actives have a fitted effect of over 40% in size; note: potency is the fitted concentration of half-maximal effect
# How it was run: as §2
# [15] = A CellTox Green Cytotoxicity Assay to monitor cytotoxicity in HepG2 cells - 0 hour (AID 1224882); note: nearly all actives have a fitted effect of over 35% in size
# How it was run: as §6
# [16] = qHTS assay to identify small molecule antagonists of the estrogen related receptor (ERR) signaling pathway from Tox21 library (AID 1224848); note: nearly all actives have a fitted effect of over 50% in size; note: potency is the fitted concentration of half-maximal effect
# How it was run: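 ERR reporter cell line (from NTP) seeded 2,000 cells/well, rested 6 h at 37 C/5% CO2, then pin-dosed with compounds in DMSO. After 18 h at 37 C, ONE-Glo added; luminescence read after 30 min at room temperature.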
# [17] = qHTS assay to identify small molecule agonists of the estrogen related receptor (ERR) signaling pathway from Tox21 library (AID 1224849; calls by dose curve; note: nearly all actives have a fitted effect of over 15% in size); settings: ERR reporter cell line, ONE-Glo luciferase, 18 h; at 92.4 µM (top of the series) unless noted
# How it was run: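 ERR reporter cell line (NTP) seeded, rested 6 h at 37 C/5% CO2, then pinned with Tox21 compounds in DMSO. After 18 h at 37 C, ONE-Glo luciferase luminescence was read following 30 min at room temperature.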
# [18] = qHTS RealTime-Glo MT Cell Viability Assay in HepG2 cells - 8 hour (AID 1224873); note: nearly all actives have a fitted effect of over 55% in size; note: potency is the fitted concentration of half-maximal effect
# How it was run: as §3
# [19] = qHTS RealTime-Glo MT Cell Viability Assay in HEK293 cells - 32 hour (AID 1224868); note: nearly all actives have a fitted effect of over 50% in size; note: potency is the fitted concentration of half-maximal effect; for activity change, negative = cytotoxic: top concentration of the series differs between compounds
# How it was run: as §4
smiles,measurement,setting,value
CN(C)c1ccc(N=NS(=O)(=O)O)cc1,Potency,[1],40.1 µM (active)
same,Potency,[2],inactive
same,Potency,[3],inactive
same,Potency,[4],inactive
same,Potency,[5],inactive
same,Potency,[6],14.5 µM (active)
same,max response,[7],-17.2%
same,Potency,[8],inactive
same,Potency,[9],inactive
same,Potency,[10],inactive
same,Potency,[11],inactive
same,Potency,[12],inactive
same,Potency,[13],inactive
same,Potency,[14],inactive
same,Potency,[15],inactive
O=C(NO)c1ccccc1,Potency,[16],23.2 µM (active)
same,"activity change, positive = activation",[17],-48.5%
same,Potency,[2],inactive
same,Potency,[3],inactive
same,Potency,[4],inactive
same,Potency,[18],inactive
same,Potency,[10],inactive
same,Potency,[13],inactive
same,Potency,[15],inactive
CC(CN(C)C)CN1c2ccccc2CCc2ccccc21 (configuration not stated),Potency,[1],inactive
same,Potency,[2],inactive
same,Potency,[3],inactive
same,Potency,[4],inactive
same,Potency,[5],inactive
same,Potency,[6],inactive
same,Potency,[8],inactive
same,Potency,[12],23.9 µM (active)
same,Potency,[13],inactive
same,Potency,[14],inactive
same,Potency,[15],inactive
COc1cc(C(C)C)c2c(c1)S(=O)(=O)N(COc1cc(=O)n3cccc(OCCN4CCCCC4)c3n1)C2=O,Potency,[1],24 µM (active)
same,"activity change, negative = cytotoxicity",[2],-8.66% [at 15.8 µM]
same,cytotoxicity,[3],-2.82% [at 15.8 µM]
same,"activity change, negative = cytotoxic",[4],-2.06% [at 15.8 µM]
same,"activity change, negative = cytotoxicity",[6],3.24% [at 15.8 µM]
same,activity change,[8],"0.172% [at 15.8 µM, hits give high values]"
same,cytotoxicity increase,[9],19.8% [at 15.8 µM]
same,"activity change, negative = cytotoxic",[10],-2.94% [at 15.8 µM]
same,"activity change, negative = cytotoxicity",[13],-4.74% [at 15.8 µM]
same,cytotoxicity increase,[14],5.59% [at 15.8 µM]
same,cytotoxicity,[15],2.15% [at 15.8 µM]
CCOC(=O)C1=C(C)NC(C)=C(C(=O)OCC)C1c1ccccc1/C=C/C(=O)OC(C)(C)C,Potency,[16],13.3 µM (active)
same,"activity change, positive = activation",[17],-56.8% [at 42.5 µM]
same,Potency,[3],inactive
same,Potency,[5],inactive
same,Potency,[6],inactive
same,Potency,[8],inactive
same,Potency,[9],inactive
same,Potency,[11],inactive
same,Potency,[12],inactive
same,Potency,[13],3.79 µM (active)
same,Potency,[14],inactive
same,Potency,[15],inactive
CC(=O)Oc1ccc(C2(c3ccc(OC(C)=O)cc3)Oc3ccccc3NC2=O)cc1,Potency,[1],inactive
same,Potency,[2],inactive
same,Potency,[3],inactive
same,Potency,[4],inactive
same,Potency,[5],inactive
same,Potency,[6],inactive
same,Potency,[18],inactive
same,Potency,[8],inactive
same,Potency,[9],inactive
same,Potency,[10],inactive
same,Potency,[13],inactive
same,Potency,[15],inactive
Cc1cc2c(C(C)C)c(O)c(O)c(C=O)c2c(O)c1-c1c(C)cc2c(C(C)C)c(O)c(O)c(C=O)c2c1O,Potency,[16],7.5 µM (active)
same,Potency,[2],21.3 µM (active)
same,Potency,[19],12 µM (active)
same,Potency,[3],inactive
same,Potency,[4],26.8 µM (active)
same,Potency,[5],19 µM (active)
same,Potency,[6],19 µM (active)
same,Potency,[7],8.49 µM (active)
same,Potency,[8],19 µM (active)
same,Potency,[10],21.3 µM (active)
same,Potency,[12],26.8 µM (active)
same,Potency,[13],inactive
same,Potency,[14],21.3 µM (active)
same,Potency,[15],inactive
CC(C)(C)c1cc(/C=C2\SC(=N)NC2=O)cc(C(C)(C)C)c1O,Potency,[16],48.6 µM (active)
same,"activity change, positive = activation",[17],-57.9%
same,Potency,[19],49 µM (active)
same,Potency,[3],inactive
same,Potency,[6],43.6 µM (active)
same,Potency,[9],43.6 µM (active)
same,Potency,[11],43.6 µM (active)
same,Potency,[12],43.6 µM (active)
same,Potency,[13],inactive
NC1(c2ccc(-c3nc4ccn5c(=O)[nH]nc5c4cc3-c3ccccc3)cc2)CCC1,Potency,[16],3.35 µM (active)
same,"activity change, positive = activation",[17],-52.3% [at 42.5 µM]
same,Potency,[2],23.9 µM (active)
same,Potency,[19],1.9 µM (active)
same,Potency,[3],inactive
same,Potency,[5],26.8 µM (active)
same,Potency,[6],6.01 µM (active)
same,Potency,[7],1.07 µM (active)
same,Potency,[12],26.8 µM (active)
same,Potency,[13],inactive
CNC(=O)c1cc(Oc2ccc(NC(=O)Nc3ccc(Cl)c(C(F)(F)F)c3)cc2)ccn1,Potency,[16],8.41 µM (active)
same,"activity change, positive = activation",[17],-59.1% [at 42.5 µM]
same,Potency,[19],3.01 µM (active)
same,Potency,[5],inactive
same,Potency,[6],3.01 µM (active)
same,Potency,[7],3.01 µM (active)
same,Potency,[8],inactive
same,Potency,[9],inactive
same,Potency,[11],inactive
same,Potency,[13],inactive
same,Potency,[14],inactive
same,Potency,[15],inactive
Nc1ncnc2c1ncn2[C@@H]1O[C@H](COP(=O)(O)O)[C@@H](O)[C@H]1O,Potency,[1],inactive
same,Potency,[19],inactive
same,Potency,[4],inactive
same,Potency,[5],inactive
same,Potency,[6],inactive
same,Potency,[8],inactive
same,Potency,[9],inactive
same,Potency,[10],inactive
same,Potency,[11],inactive
same,Potency,[12],inactive
same,Potency,[13],inactive
same,Potency,[14],inactive
COc1ccc(-n2nc(CCC(=O)N(C)O)cc2-c2ccc(Cl)cc2)cc1,Potency,[1],inactive
same,Potency,[2],inactive
same,Potency,[3],inactive
same,Potency,[4],inactive
same,Potency,[5],inactive
same,Potency,[6],inactive
same,Potency,[18],inactive
same,Potency,[8],inactive
same,Potency,[10],inactive
same,Potency,[13],inactive
same,Potency,[14],inactive
same,Potency,[15],inactive
CN(Cc1cc(Br)cc(Br)c1N)C1CCCCC1,Potency,[16],inactive
same,"activity change, positive = activation",[17],-11.1% [at 42.5 µM]
same,Potency,[2],inactive
same,Potency,[3],inactive
same,Potency,[4],inactive
same,Potency,[18],inactive
same,Potency,[9],19 µM (active)
same,Potency,[10],inactive
same,Potency,[11],21.3 µM (active)
same,Potency,[13],inactive
same,Potency,[15],inactive
O=C1c2c(O)ccc(O)c2C(=O)c2c(NCCNCCO)ccc(NCCNCCO)c21,Potency,[16],0.75 µM (active)
same,"activity change, positive = activation",[17],-59.3% [at 42.5 µM]
same,Potency,[2],9.52 µM (active)
same,Potency,[19],0.0239 µM (active)
same,Potency,[3],inactive
same,Potency,[4],7.56 µM (active)
same,Potency,[5],inactive
same,Potency,[6],0.848 µM (active)
same,Potency,[18],inactive
same,Potency,[7],0.019 µM (active)
same,Potency,[8],inactive
same,Potency,[10],8.49 µM (active)
same,Potency,[11],inactive
same,Potency,[12],inactive
same,Potency,[13],inactive
same,Potency,[15],inactive
CC(C)c1cccc(C(C)C)c1N1C(=O)c2ccc(O)cc2C1=O,Potency,[1],80 µM (active)
same,Potency,[2],49 µM (active)
same,Potency,[3],inactive
same,Potency,[5],49 µM (active)
same,Potency,[18],43.6 µM (active)
same,Potency,[9],24.5 µM (active)
same,Potency,[10],43.6 µM (active)
same,Potency,[11],24.5 µM (active)
same,Potency,[12],24.5 µM (active)
same,Potency,[13],inactive
same,Potency,[15],inactive
